Source: PubChem BioAssay (NCATS)
Results filed as inconclusive are left out. Activity calls are given as the source filed them. The call rests on the fitted dose curve; in most records, active means well fitted inhibition curve with a large enough effect; inconclusive means small, poorly fitted or top-dose-only effect; inactive means no such curve, though single readings can be large or run the other way.

These compounds were tested against Cytochrome P450 3A7 (Homo sapiens) (UniProt P24462) (assay: Cytochrome P450 family 3 subfamily A member 7 (CYP3A7) small molecule antagonists: luciferase biochemical qHTS assay (AID 1963596; further: nearly all actives have a fitted effect of over 40% in size)). Conditions: P450-Glo CYP3A7 enzyme luminescence, 1 h; series mostly up to 57.4 µM; activity change, negative = inhibition: at the top concentration.
Sequence of Cytochrome P450 3A7 (Homo sapiens) (P24462 whole entry, looked up): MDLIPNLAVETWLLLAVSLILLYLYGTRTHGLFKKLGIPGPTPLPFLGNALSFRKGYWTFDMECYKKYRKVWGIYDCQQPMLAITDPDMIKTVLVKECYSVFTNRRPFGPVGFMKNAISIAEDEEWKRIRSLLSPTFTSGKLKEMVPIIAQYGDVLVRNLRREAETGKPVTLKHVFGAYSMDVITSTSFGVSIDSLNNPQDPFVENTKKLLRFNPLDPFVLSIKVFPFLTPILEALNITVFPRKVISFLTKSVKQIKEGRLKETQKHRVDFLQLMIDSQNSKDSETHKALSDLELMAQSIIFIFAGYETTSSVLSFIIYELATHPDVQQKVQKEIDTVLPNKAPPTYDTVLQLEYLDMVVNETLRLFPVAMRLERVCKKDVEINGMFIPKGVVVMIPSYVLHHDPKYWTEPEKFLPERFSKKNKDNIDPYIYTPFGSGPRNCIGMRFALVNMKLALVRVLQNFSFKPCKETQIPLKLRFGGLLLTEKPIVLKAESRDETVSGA
Excerpt: National Center for Advancing Translational Sciences [NCATS] Assay Overview: Cytochrome P450 (CYP) enzymes are membrane-bound hemeproteins that play a key role in metabolism of drugs and xenobiotics. The CYP3A subfamily is the most abundant, representing 30% of the total adult hepatic CYP content, whereas CYP3A7 is found predominantly in human fetal liver and accounts up to 50% of the total fetal hepatic CYP content. Testing the effect of chemicals on CYP isozymes is useful to minimize the adverse drug reactions and toxicities in the drug development process. Chemicals were tested for their effect on CYP enzyme activities by using P450-Glo (TM) screening systems (Promega Corporation, Madison, WI). These systems provide a luminescent method containing proluciferin substrates and are converted to luciferin products by CYP isozymes. The luciferin products formed are detected with a luciferin detection reagent, and the amount of light produced is proportional to CYP activity. P450-Glo (TM) CYP3A7 screening system (Catalog. No. V8812) was used to detect the compounds that interfere with CYP3A7 activity. The positive control compound used for CYP3A7 assay is ketoconazole (Sigma-Aldrich, St. Louis, MO).
Assay Protocol Summary: Two ul of enzyme-substrate mix was dispensed into medium binding white/solid 1536-well plates (Greiner Bio-One North America Inc., Monroe, NC) using a Flying Reagent Dispenser (FRD, Aurora Discovery, San Diego, CA). Compounds dissolved in DMSO, and positive control (ketoconazole) were transferred to the assay plates at 23 nl using a Pintool station (Wako, San Diego, CA). The assay plates were incubated at room temperature for 10 min. Then 2 ul of NADPH regeneration solution was added to each well of the assay plates using an FRD and incubated at room temperature for 1 h. The reaction was stopped by adding 4 ul of detection reagent using an FRD and after 20 min incubation at room temperature the luminescence signal was measured using a ViewLux plate reader (Perkin Elmer, Shelton, CT). Data were expressed as relative luminescence units.
On the % scale 0 is the no-effect control and ±100 the full control effect; potency means the concentration at half of the fitted maximal effect.

Row | Compound | activity change, negative = inhibition | Potency
1 | CC(C)C(Br)C(=O)NC(N)=O (stereo not given) | 6.05% (inactive) | –
2 | CNC(C)Cc1ccccc1OC (stereo not given) | 1.48% (inactive) | –
3 | O=[N+]([O-])O[C@H]1CO[C@H]2[C@@H]1OC[C@H]2O[N+](=O)[O-] | -11.8% (inactive) | –
4 | CC(C)(N)Cc1ccccc1 | -9.67% (inactive) | –
5 | O=c1[nH]c2ccccc2n1C1CCNCC1 | -20.7% (inactive) | –
6 | CC[N+]1(CC)CCC(OC(=O)C(O)(c2ccccc2)c2ccccc2)C1 (stereo not given) | -6.95% (inactive) | –
7 | CN(C)CCc1c[nH]c2ccc(CN3CCN(C)S3(=O)=O)cc12 | -17.9% (inactive) | –
8 | N#Cc1cn([C@@H]2O[C@H](CO)[C@H](O)[C@@H]2O)c2ncnc(N)c12 | -12.3% (inactive) | –
9 | O=C(O)CCCOc1ccc(Cl)cc1Cl | 2.32% [at 115 µM] (inactive) | –
10 | O=C(N[C@@H]1N=C(c2ccccc2F)c2cccc3c2N(CC3)C1=O)c1cc2ccccc2[nH]1 | -18.9% (inactive) | –
11 | NCCCCCNC1(c2ccccc2)CCCCC1 | -3.08% (inactive) | –
12 | O=C(N1CCOCC1)N1CCN(c2ccc(Cl)cc2)CC1 | -0.0009% (inactive) | –
13 | COC(=O)C1=CCCN(C)C1 | 0.836% (inactive) | –
14 | NC1(c2ccccc2)CCCCC1 | -5.92% [at 115 µM] (inactive) | –
15 | COC1CC(=C(c2cccs2)c2cccs2)C[N+](C)(C)C1 (stereo not given) | -10.5% (inactive) | –
16 | NCc1cccnc1 | -19.7% (inactive) | –
17 | CC(C)NCC(O)c1ccccc1Cl (stereo not given) | 7.14% (inactive) | –
18 | CC(Cc1ccccc1)NC=O (stereo not given) | -1.41% (inactive) | –
19 | c1cc2c(c(N3CCNCC3)c1)OCCO2 | -5.6% (inactive) | –
20 | C#CCN(C)[C@H](C)Cc1ccccc1 | -3.79% (inactive) | –

Row | Compound | activity change, negative = inhibition | Potency
21 | CCCCCn1cc(C(=O)c2cccc3ccccc23)c2ccccc21 | -21.9% (inactive) | –
22 | CN=C(NS(=O)(=O)c1ccc(Cl)cc1)N1C[C@H](c2ccccc2)C(c2ccc(Cl)cc2)=N1 | 1% (inactive) | –
23 | NC(=O)[C@@H](CC1CC1)[C@@H](CCC(F)(F)F)C(=O)N[C@H]1N=C(c2ccccc2)c2cccc(F)c2NC1=O | -14.8% (inactive) | –
24 | CC(=O)C1CCOC1=O (stereo not given) | -20% (inactive) | –
25 | Cc1ccc([N+](=O)[O-])[c]2c1[O][Hg]2 | – | 617 nM (active)
26 | [N-]=[N+]=CC(=O)OC[C@H](N)C(=O)O | -5.93% (inactive) | –
27 | CCCC(C)(COC(N)=O)COC(=O)NC(C)C (stereo not given) | -22.2% (inactive) | –
28 | N[C@@H]1C[C@H]1c1ccccc1 | -19.8% (inactive) | –
29 | C[C@H](NC(=O)Cc1cc(F)cc(F)c1)C(=O)N[C@@H]1N=C(c2ccccc2)c2ccccc2N(C)C1=O | 9.26% (inactive) | –
30 | CNC(=O)NC(O)C(Cl)(Cl)Cl (stereo not given) | 7.95% (inactive) | –
31 | CCCCCCCCOC(=O)c1ccccc1C(=O)OCCCCCCCC | -25.2% (inactive) | –
32 | CCN(CC)C(=O)c1ccc(C2=CC3(CCNCC3)Oc3cccc(O)c32)cc1 | -27.4% (inactive) | –
33 | Sc1ccccc1Cl | -0.412% (inactive) | –
34 | CCC1(CC)C(=O)C=CNC1=O | -9.6% (inactive) | –
35 | OCCCCC#Cc1cncc(OC[C@@H]2CCN2)c1 | -16% (inactive) | –
36 | CNC(C)[C@@H](O)c1ccc(O)cc1 (stereo not given in full) | -1.25% (inactive) | –
37 | CCN(CC)CCOC(=O)C(O)(c1ccccc1)c1ccccc1 | -27.8% (inactive) | –
38 | CC(C)N(CCC(C(N)=O)(c1ccccc1)c1ccccn1)C(C)C (stereo not given) | -25.4% (inactive) | –
39 | CN1C(=O)[C@@H](NC(=O)c2cc3ccccc3[nH]2)N=C(c2ccccc2)c2ccccc21 | -27.6% (inactive) | –
40 | CC(=O)OC1C[C@H](O[C@@H]2C(O)C[C@H](O[C@@H]3C(O)C[C@@H](OC4CC[C@]5(C)C(CCC6C5CC(O)[C@@]5(C)C(C7=CC(=O)OC7)CC[C@@]65O)C4)OC3C)OC2C)O[C@H](C)[C@H]1O[C@H]1OC(CO)C(O)C(O)C1O (stereo not given in full) | -5.82% (inactive) | –
